# From article PMC12820563, “FoxP3 forms a head-to-head dimer in vivo and stabilizes its multimerization on adjacent microsatellites”
# In all, about 16,000 sequences were measured (“rpm ratio (pull-down/input)”: median about 0.94, highest 2% from about 1.7 on). The list comes from a sample in which the highest values are over-represented; it also holds similar and randomly drawn sequences.
# Target: T1, MBP-FoxP1dN (Mus musculus, UniProt P58462 326-579)
# T1 sequence: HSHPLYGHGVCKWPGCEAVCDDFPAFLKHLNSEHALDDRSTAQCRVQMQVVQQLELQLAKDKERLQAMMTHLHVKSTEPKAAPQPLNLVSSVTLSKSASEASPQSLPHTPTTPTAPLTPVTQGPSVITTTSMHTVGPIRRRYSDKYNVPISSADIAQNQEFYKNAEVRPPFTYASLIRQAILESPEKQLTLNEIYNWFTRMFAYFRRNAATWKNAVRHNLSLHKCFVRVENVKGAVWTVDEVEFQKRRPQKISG
# Experiment: PD-seq (MBP pull-down with sequencing); 20 mM Tris-HCl pH 7.5, 100 mM NaCl, 1.5 mM MgCl2, 0.4 uM protein, 0.1 uM dsDNA library, 30 min, room temperature, amylose pull-down; high values mean tight binding
# Conditions: protein: recombinant; tags: His6-MBP; chain copies: 2; dsDNA, one strand shown
# Method in brief: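 Amylose resin was used to capture complexes formed during 30 min at room temperature in Tris pH 7.5 buffer with NaCl and MgCl2 between 0.4 µM His6-MBP-tagged mouse FoxP3 or FoxP1 fragment lacking the N-terminus, expressed in E. coli, and 0.1 µM Klenow-filled double-stranded degenerate DNA library. After three washes, the DNA was released with proteinase K, barcoded by PCR and sequenced on Illumina. Binding is pooled-replicate reads-per-million enrichment, pull-down over input.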
row,Sequence,binding signal
1,GATGATTGTTCTCCCAGCTGATGAATTGTATTCTTCGAGTAAACAAATTTTCCTAATCTTTCTGTTCAAGCGCCATCTAC,1.26 RPM ratio (pull-down/input)
2,GATGATTGTTCTCCCAGCTGATGAATTGTAAACATCGAGTAAACAAATTTTCCTAATCTTTCTGTTCAAGCGCCATCTAC,2.78 RPM ratio (pull-down/input)
3,GATGATTGTTCTCCCAGCTGATGAATTACTGTTGTCGAGTAAACAAATTTTCCTAATCTTTCTGTTCAAGCGCCATCTAC,2.55 RPM ratio (pull-down/input)
4,GATGATTGTTCTCCCAGCTGATGAATTTGGTATGTCGAGTAAACAAATTTTCCTAATCTTTCTGTTCAAGCGCCATCTAC,0.971 RPM ratio (pull-down/input)
5,GATGATTGTTCTCCCAGCTGATGAATTAACGAAGTCGAGTAAACAAATTTTCCTAATCTTTCTGTTCAAGCGCCATCTAC,0.89 RPM ratio (pull-down/input)
6,GATGATTGTTCTCCCAGCTGATGAATTTATGATTTCGAGTAAACAAATTTTCCTAATCTTTCTGTTCAAGCGCCATCTAC,1.37 RPM ratio (pull-down/input)
7,GATGATTGTTCTCCCAGCTGATGAATTTGATTGGTCGAGTAAACAAATTTTCCTAATCTTTCTGTTCAAGCGCCATCTAC,0.963 RPM ratio (pull-down/input)
8,GATGATTGTTCTCCCAGCTGATGAATTCGATTCTTCGAGTAAACAAATTTTCCTAATCTTTCTGTTCAAGCGCCATCTAC,0.855 RPM ratio (pull-down/input)
9,GATGATTGTTCTCCCAGCTGATGAATTATTTTGTTCGAGTAAACAAATTTTCCTAATCTTTCTGTTCAAGCGCCATCTAC,1.32 RPM ratio (pull-down/input)
10,GATGATTGTTCTCCCAGCTGATGAATTTTATGTCTCGAGTAAACAAATTTTCCTAATCTTTCTGTTCAAGCGCCATCTAC,0.899 RPM ratio (pull-down/input)
11,GATGATTGTTCTCCCAGCTGATGAATTATTGCCATCGAGTAAACAAATTTTCCTAATCTTTCTGTTCAAGCGCCATCTAC,1.24 RPM ratio (pull-down/input)
12,GATGATTGTTCTCCCAGCTGATGAATTGCAATCATCGAGTAAACAAATTTTCCTAATCTTTCTGTTCAAGCGCCATCTAC,1.48 RPM ratio (pull-down/input)
13,GATGATTGTTCTCCCAGCTGATGAATTCCTCAGATCGAGTAAACAAATTTTCCTAATCTTTCTGTTCAAGCGCCATCTAC,0.761 RPM ratio (pull-down/input)
14,GATGATTGTTCTCCCAGCTGATGAATTACTCACATCGAGTAAACAAATTTTCCTAATCTTTCTGTTCAAGCGCCATCTAC,1.28 RPM ratio (pull-down/input)
15,GATGATTGTTCTCCCAGCTGATGAATTTGTTTTATCGAGTAAACAAATTTTCCTAATCTTTCTGTTCAAGCGCCATCTAC,1.78 RPM ratio (pull-down/input)
16,GATGATTGTTCTCCCAGCTGATGAATTCTCTCTTTCGAGTAAACAAATTTTCCTAATCTTTCTGTTCAAGCGCCATCTAC,0.917 RPM ratio (pull-down/input)
17,GATGATTGTTCTCCCAGCTGATGAATTATAAATATCGAGTAAACAAATTTTCCTAATCTTTCTGTTCAAGCGCCATCTAC,2.01 RPM ratio (pull-down/input)
18,GATGATTGTTCTCCCAGCTGATGAATTTAATGTTTCGAGTAAACAAATTTTCCTAATCTTTCTGTTCAAGCGCCATCTAC,1.15 RPM ratio (pull-down/input)
